{"source": "the supplement of paper PMC12582362", "note": "Counter-ions that a name gives are not always drawn. Out of some 1,500 compounds screened, about 30 (2%) showed activity. The full list was thinned out, with actives kept by preference. Unmarked numbers belong to inactive results.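 How the source made its calls: active = robust z-score below -2; a few such results were not called.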"}
{"tested_on": "optoTopBP1 Flp-In 293 T-REx (HEK293) cells", "assay": "light-induced TopBP1 condensate (nuclear foci) count, plate-normalised robust z-score vs non-control wells; higher = more TopBP1 condensates (negative = condensation inhibitor), active = hit call of the paper", "conditions": "10 µM; incubation time 2 h"}
{"smiles": "Cn1c(=O)c2c(ncn2CCO)n(C)c1=O", "note": "[Etofylline]", "light-induced TopBP1 condensate (z-score)": 0.502}
{"smiles": "O=C(O)CCNC(=O)c1ccccc1", "note": "[Betamipron]", "light-induced TopBP1 condensate (z-score)": -0.17}
{"smiles": "CC[C@@H]([C@H](C)O)n1ncn(-c2ccc(N3CCN(c4ccc(OC[C@@H]5CO[C@@](Cn6cncn6)(c6ccc(F)cc6F)C5)cc4)CC3)cc2)c1=O", "note": "[Posaconazole]", "light-induced TopBP1 condensate (z-score)": "-2.52 (active)"}
{"smiles": "CN(c1nccc(=O)[nH]1)C1CCN(c2nc3ccccc3n2Cc2ccc(F)cc2)CC1", "note": "[Mizolastine]", "light-induced TopBP1 condensate (z-score)": -0.786}
{"smiles": "COc1ccc(C(=O)c2ccc(C)cc2)c(O)c1", "note": "[Mexenone]", "light-induced TopBP1 condensate (z-score)": 0.105}
{"smiles": "CC(C)(CO)[C@@H](O)C(=O)NCCC(=O)NCCSSCCNC(=O)CCNC(=O)[C@H](O)C(C)(C)CO", "note": "[Pantethine]", "light-induced TopBP1 condensate (z-score)": 0.505}
{"smiles": "CC(=O)[C@@]12O[C@](C)(c3ccccc3)O[C@@H]1C[C@H]1[C@@H]3CCC4=CC(=O)CC[C@]4(C)[C@H]3CC[C@@]12C", "note": "[Algestone acetophenide]", "light-induced TopBP1 condensate (z-score)": -1.65}
{"smiles": "CC(C)Nc1cccnc1N1CCN(C(=O)c2cc3cc(NS(C)(=O)=O)ccc3[nH]2)CC1", "note": "[Delavirdine]", "light-induced TopBP1 condensate (z-score)": 0.915}
{"smiles": "NCCCC(O)(P(=O)(O)O)P(=O)(O)O", "note": "[Alendronate sodium]", "light-induced TopBP1 condensate (z-score)": -0.706}
{"smiles": "COc1c(O[C@@H]2O[C@H](CO)[C@@H](O)[C@H](O)[C@H]2O)cc2c(c1OC)-c1ccc(SC)c(=O)cc1[C@@H](NC(C)=O)CC2", "note": "[Thiocolchicoside]", "light-induced TopBP1 condensate (z-score)": -0.423}
{"smiles": "C=C1c2c(Cl)ccc(O)c2C(=O)C2=C(O)[C@]3(O)C(=O)C(C(N)=O)=C(O)[C@@H](N(C)C)[C@@H]3[C@@H](O)[C@H]12.O=C(O)c1cc(S(=O)(=O)O)ccc1O", "note": "[Meclocycline sulfosalicylate]", "light-induced TopBP1 condensate (z-score)": 0.506}
{"smiles": "C=C1C[C@H]2[C@@H]3C=C(C)C4=CC(=O)CC[C@]4(C)[C@H]3CC[C@]2(C)[C@@]1(OC(C)=O)C(C)=O", "note": "[Melengestrol acetate]", "light-induced TopBP1 condensate (z-score)": -0.246}
{"smiles": "CC(=O)O[C@@]12CO[C@@H]1C[C@H](O)[C@@]1(C)C(=O)[C@H](O)C3=C(C)[C@@H](OC(=O)[C@H](O)[C@@H](NC(=O)OC(C)(C)C)c4ccccc4)C[C@@](O)([C@@H](OC(=O)c4ccccc4)[C@H]21)C3(C)C", "note": "[Docetaxel]", "light-induced TopBP1 condensate (z-score)": -1.72}
{"smiles": "COC(=O)C1=C(C)NC(C)=C(C(=O)O[C@H]2CCN(Cc3ccccc3)C2)[C@H]1c1cccc([N+](=O)[O-])c1", "note": "[Barnidipine Hydrochloride]", "light-induced TopBP1 condensate (z-score)": -1.06}
{"smiles": "CC(C)N1CCN(c2ccc(OCC3COC(Cn4cncn4)(c4ccc(Cl)cc4Cl)O3)cc2)CC1", "note": "(stereo not drawn) [Terconazole]", "light-induced TopBP1 condensate (z-score)": -0.114}
{"smiles": "CC(NCCC(c1ccccc1)c1ccccc1)c1ccccc1", "note": "(stereo not drawn) [Fendiline hydrochloride]", "light-induced TopBP1 condensate (z-score)": "-2.06 (active)"}
{"smiles": "CC[N+]1(CC)CCC(=C(c2ccccc2)c2ccccc2)C1C", "note": "(stereo not drawn) [Prifinium Bromide]", "light-induced TopBP1 condensate (z-score)": 1.11}
{"smiles": "CC(=O)OCC(=O)[C@@]12N=C(C)O[C@@H]1C[C@H]1[C@@H]3CCC4=CC(=O)C=C[C@]4(C)[C@H]3[C@@H](O)C[C@@]12C", "note": "[Deflazacort]", "light-induced TopBP1 condensate (z-score)": -0.182}
{"smiles": "CC(C)CN(C[C@@H](O)[C@H](Cc1ccccc1)NC(=O)O[C@H]1CCOC1)S(=O)(=O)c1ccc(N)cc1", "note": "[Amprenavir]", "light-induced TopBP1 condensate (z-score)": 1.18}
{"smiles": "Cn1nnc2c(C(N)=O)ncn2c1=O", "note": "[Temozolomide]", "light-induced TopBP1 condensate (z-score)": -0.835}
{"smiles": "COCCCOc1ccnc(C[S+]([O-])c2nc3ccccc3[nH]2)c1C", "note": "(stereo not drawn) [Rabeprazole Sodium salt]", "light-induced TopBP1 condensate (z-score)": -0.658}
{"smiles": "CCN(CC)C(=O)Nc1ccc(OCC(O)CNC(C)(C)C)c(C(C)=O)c1", "note": "(stereo not drawn) [Celiprolol hydrochloride]", "light-induced TopBP1 condensate (z-score)": -0.488}
{"smiles": "CCOCCn1c(N2CCCN(C)CC2)nc2ccccc21", "note": "[Emedastine]", "light-induced TopBP1 condensate (z-score)": -0.971}
{"smiles": "CNCC[C@@H](Oc1ccccc1C)c1ccccc1", "note": "[Tomoxetine hydrochloride]", "light-induced TopBP1 condensate (z-score)": -1.4}
{"smiles": "COc1c(O)cc2c(c1O)[C@@H]1O[C@H](CO)[C@@H](O)[C@H](O)[C@H]1OC2=O", "note": "[Bergenin]", "light-induced TopBP1 condensate (z-score)": -0.755}
{"smiles": "OCCN1CCN(CC/C=C2/c3ccccc3Sc3ccc(Cl)cc32)CC1", "note": "[Zuclopenthixol dihydrochloride]", "light-induced TopBP1 condensate (z-score)": -0.966}
{"smiles": "CN1CCC(=C2c3ccccc3Sc3ccccc32)CC1", "note": "[Pimethixene maleate]", "light-induced TopBP1 condensate (z-score)": -1.21}
{"smiles": "CCCC(=O)N1CCCN(c2nc(N)c3cc(OC)c(OC)cc3n2)CC1", "note": "[Bunazosin hydrochloride]", "light-induced TopBP1 condensate (z-score)": 0.537}
{"smiles": "CCCCCCCCCCCCCCCC[N+](C)(C)CCN(Cc1ccc(OC)cc1)c1ncccn1", "note": "[Thonzonium bromide]", "light-induced TopBP1 condensate (z-score)": "-2.49 (active)"}
{"smiles": "COc1cc([S+](C)[O-])ccc1-c1nc2cccnc2[nH]1", "note": "(stereo not drawn) [Sulmazole]", "light-induced TopBP1 condensate (z-score)": 1.19}
{"smiles": "O=C1c2cccc(O)c2C(=O)c2c(O)cccc21", "note": "[1,8-Dihydroxyanthraquinone]", "light-induced TopBP1 condensate (z-score)": "-2.97 (active)"}
{"smiles": "O=C(CCCl)NCc1ccccc1", "note": "[Beclamide]", "light-induced TopBP1 condensate (z-score)": 0.736}
{"smiles": "COc1ccccc1Oc1c(NS(=O)(=O)c2ccc(C(C)(C)C)cc2)nc(-c2ncccn2)nc1OCCO", "note": "[Bosentan]", "light-induced TopBP1 condensate (z-score)": 0.343}
{"smiles": "CN(C)c1ccc2nc3ccc(=[N+](C)C)cc-3sc2c1", "note": "[Methylene blue]", "light-induced TopBP1 condensate (z-score)": "-8.05 (active)"}
{"smiles": "CCN(CCO)CCCC(C)Nc1ccnc2cc(Cl)ccc12", "note": "(stereo not drawn) [Hydroxychloroquine sulfate]", "light-induced TopBP1 condensate (z-score)": -1.68}
{"smiles": "Cc1cc(/C=C/c2ccc3cc(N(C)C)ccc3[n+]2C)c(C)n1-c1ccccc1", "note": "[Pyrvinium pamoate]", "light-induced TopBP1 condensate (z-score)": "-4.74 (active)"}
{"smiles": "NC[C@@H]1O[C@@H](O[C@H]2[C@H](O)[C@@H](O[C@H]3O[C@H](CO)[C@@H](O)[C@H](N)[C@H]3O)[C@H](N)C[C@@H]2N)[C@@H](O)[C@H](O)[C@H]1O", "note": "[Kanamycin A sulfate]", "light-induced TopBP1 condensate (z-score)": 0.0568}
{"smiles": "CC(=O)OCC(=O)[C@@]1(O)[C@H](C)C[C@H]2[C@@H]3CCC4=CC(=O)C=C[C@]4(C)[C@@]3(F)[C@@H](O)C[C@@]21C", "note": "[Dexamethasone acetate]", "light-induced TopBP1 condensate (z-score)": 0.214}
{"smiles": "O=C(O)c1ccccc1Nc1cc(Cl)ccc1C(=O)O", "note": "[Lobenzarit disodium]", "light-induced TopBP1 condensate (z-score)": 0.707}
{"smiles": "CC(C)(C)C(=O)OCOC(=O)[C@@H]1N2C(=O)[C@@H](/N=C/N3CCCCCC3)[C@H]2SC1(C)C", "note": "[Pivmecillinam hydrochloride]", "light-induced TopBP1 condensate (z-score)": 0.64}
{"smiles": "O=c1oc2cc(O)ccc2s1", "note": "[Tioxolone]", "light-induced TopBP1 condensate (z-score)": 0.00597}
{"smiles": "Clc1ccc(C(Cn2ccnc2)OCc2c(Cl)cccc2Cl)c(Cl)c1", "note": "(stereo not drawn) [Isoconazole]", "light-induced TopBP1 condensate (z-score)": 0.803}
{"smiles": "CC(=O)OC(C)OC(=O)C(C)c1ccc(-c2ccccc2)c(F)c1", "note": "(stereo not drawn) [Flurbiprofen axetil]", "light-induced TopBP1 condensate (z-score)": -0.559}
{"smiles": "CN1CCCCC1CCN1c2ccccc2Sc2ccc([S+](C)[O-])cc21", "note": "(stereo not drawn) [Mesoridazine besylate]", "light-induced TopBP1 condensate (z-score)": 0.412}
{"smiles": "COc1cc(N)cn[n+]1-c1ccccc1", "note": "[Amezinium metilsulfate]", "light-induced TopBP1 condensate (z-score)": 0.428}
{"smiles": "CC(C(=O)O)c1ccc(C(=O)c2cccs2)cc1", "note": "(stereo not drawn) [Suprofen]", "light-induced TopBP1 condensate (z-score)": -0.434}
{"smiles": "O=C1CN2Cc3c(ccc(Cl)c3Cl)N=C2N1", "note": "[Anagrelide]", "light-induced TopBP1 condensate (z-score)": -0.566}
{"smiles": "O=C(Cn1cnnn1)N[C@@H]1C(=O)N2C(C(=O)O)=C(CSc3nncs3)CS[C@H]12", "note": "[Ceftezole]", "light-induced TopBP1 condensate (z-score)": -0.707}
{"smiles": "CO/N=C(\\C(=O)N[C@@H]1C(=O)N2C(C(=O)OC(C)OC(C)=O)=C(COC(N)=O)CS[C@H]12)c1ccco1", "note": "(stereo partly drawn) [Cefuroxime axetil]", "light-induced TopBP1 condensate (z-score)": -0.531}
{"smiles": "CCc1oc2ccccc2c1C(=O)c1ccc(O)cc1", "note": "[Benzarone]", "light-induced TopBP1 condensate (z-score)": 1.57}
{"smiles": "COc1cc(C(=O)NC2CCCNC2)cc(OC)c1OC", "note": "(stereo not drawn) [Troxipide]", "light-induced TopBP1 condensate (z-score)": -0.997}
{"smiles": "CC(=O)OC[C@H]1O[C@@H]([S-])[C@H](OC(C)=O)[C@@H](OC(C)=O)[C@@H]1OC(C)=O.CCP(CC)CC.[Au+]", "note": "[Auranofin]", "light-induced TopBP1 condensate (z-score)": "-4.74 (active)"}
{"smiles": "OC[C@H]1O[C@@H](c2ccc(Cl)c(Cc3ccc(O[C@H]4CCOC4)cc3)c2)[C@H](O)[C@@H](O)[C@@H]1O", "note": "[Empagliflozin]", "light-induced TopBP1 condensate (z-score)": 0.47}
{"smiles": "N#Cc1cc(NC(=O)C(=O)O)c(Cl)c(NC(=O)C(=O)O)c1", "note": "[Lodoxamide]", "light-induced TopBP1 condensate (z-score)": 0.686}
{"smiles": "CN1C(=O)OC(C)(C)C1=O", "note": "[Trimethadione]", "light-induced TopBP1 condensate (z-score)": 0.285}
{"smiles": "COC(=O)Nc1nc2cc(C(=O)c3ccccc3)ccc2[nH]1", "note": "[Mebendazole]", "light-induced TopBP1 condensate (z-score)": -1.07}
{"smiles": "CC(C)NCC(O)COc1cccc2[nH]c3ccccc3c12", "note": "(stereo not drawn) [Carazolol]", "light-induced TopBP1 condensate (z-score)": -1.07}
{"smiles": "O=c1[nH]cnc2c1ncn2[C@@H]1O[C@H](CO)[C@@H](O)[C@H]1O", "note": "[Inosine]", "light-induced TopBP1 condensate (z-score)": -0.394}
{"smiles": "O=C(c1cc(O)c(O)c(O)c1)c1ccc(O)c(O)c1O", "note": "[Exifone]", "light-induced TopBP1 condensate (z-score)": 0.683}
{"smiles": "O=C1OCCN1/N=C/c1ccc([N+](=O)[O-])o1", "note": "[Furazolidone]", "light-induced TopBP1 condensate (z-score)": -0.718}
{"smiles": "CC(=O)N[C@@H](CC(=O)N[C@@H](CCC(=O)O)C(=O)O)C(=O)O", "note": "[Spaglumic acid]", "light-induced TopBP1 condensate (z-score)": 1.44}
{"smiles": "CCOC(=O)C1=C(COCCN)NC(C)=C(C(=O)OC)C1c1ccccc1Cl", "note": "(stereo not drawn) [Amlodipine]", "light-induced TopBP1 condensate (z-score)": -1.57}
{"smiles": "CN(C)[C@@H]1C(O)=C(C(N)=O)C(=O)[C@@]2(O)C(O)=C3C(=O)c4c(O)cccc4[C@@](C)(O)[C@H]3C[C@@H]12", "note": "[Tetracycline hydrochloride]", "light-induced TopBP1 condensate (z-score)": 0.0489}
